High-throughput results from PubChem.
aSyn rescue: inhibitors of alpha-synuclein toxicity in yeast | 370,000 compounds, 0.14% hits | Yeast expressing alpha-synuclein, growth rescue, BacTiter-Glo, 24 h | Potency, µM (series often up to 46.1 µM), inactives show at the highest dose growth rescue (activation), actives largely listed as activators | AID 652106; note: % of control where 0% means no effect; nearly all actives have a fitted effect of over 65% in size
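Readout is rescue of growth in alpha-synuclein-expressing yeast, so inhibitors of toxicity appear as activators. Growth after 24 hr at 30 deg C in galactose medium is quantified by luminescence.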
Mito fusion yeast: blocks mitochondrial division or promotes mitochondrial fusion; S. cerevisiae fusion-defective mutant growth rescue, CellTiterGlo 48 h; Potency, µM (top dose mostly 46.1 µM), without a hit: top-dose growth rescue (activation), hits mostly activators; 320,000 compounds, 0.23% hits; note: % of control where 0% means no effect; nearly all actives have a fitted effect of over 45% in size
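Luminescent cell viability in 1536-well qHTS format served as the measure of rescued growth in ts fusion-mutant S. cerevisiae cultured on non-fermentable YPEG for 48 hours at 37C.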
FUS suppressor: FUS proteinopathy suppression in yeast; S. cerevisiae FUS-expressing, growth rescue, OD600, 24 h; Potency, µM (series often up to 76.6 µM), actives largely listed as activators; 390,000 compounds, 0.24% hits; AID 1347120;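 note: plate controls were DMSO vehicle for no effect and reference control for full effect; nearly all actives have a fitted effect of over 55% in size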
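Yeast FUS proteinopathy model; galactose-induced FUS (2%), starting OD 0.005. Cpds in dilution series, 24hr, 30C, 99% humidity. Abs 600 nm growth. Pos ctrl CP55940 (top 92uM final); neg ctrl DMSO.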
TDP-43 yeast inh: inhibitors of TDP-43 toxicity in yeast. TDP-43 expressing yeast growth rescue, BacTiter-Glo, 24 h. Potency, µM (doses to about 46.1 µM), inactives show at the highest dose growth rescue (activation), most hits filed as activators. 410,000 compounds, 1.8% hits. AID 652104; note: % of control where 0% means no effect; nearly all actives have a fitted effect of over 50% in size
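Readout is BacTiter-Glo luminescence of cell growth, so inhibitors register as activators. TDP-43-expressing yeast at OD600=0.02 in galactose medium, after raffinose pregrowth to mid-log, were incubated with compound for 24 hr at 30 deg C.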
Abeta yeast res: compounds reversing amyloid beta toxicity in yeast; Potency, µM (series often up to 46.1 µM), hits mostly activators; yeast expressing A-beta42, growth rescue, OD600, 48 h; response scale: 0% DMSO, 100% iron-clioquinol control; 410,000 compounds, 0.063% hits; AID 1347071; note: nearly all actives have a fitted effect of over 55% in size
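Yeast growth medium received pinned compounds, then yeast cells expressing toxic A-beta were added; plates incubated at 30 C for 48 hr. Growth read as absorbance at 600 nm, normalized to DMSO and equimolar FeCl3 plus clioquinol controls.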
* = called active by the depositor; ! = not active in a repeat; [ ] = remark or other dose. Sampled rows, rich in hits. Any-hit rate of the full collection: about 2.2%. Calls come from the whole dose curve; as a rule, active = well fitted curve in the direction sought with a large enough effect; inconclusive = small, poorly fitted or top-dose-only effect, or another doubt; inactive = no such curve, though single readings can be large; an effect the other way counts as inactive or inconclusive. Potency is the fitted concentration of half-maximal effect.

What do the screens show for `CCN(CC)C(=O)CSCc1cnn(-c2ccccc2)c1-n1cccc1`?
aSyn rescue: 1%; Mito fusion yeast: -2%; FUS suppressor: inactive; TDP-43 yeast inh: 18µM*; Abeta yeast res: inactive

How did Cc1nn(-c2ccccc2)c2nc(C3CC3)cc(C(=O)Nc3cccc(F)c3)c12 do in these assays?
FUS suppressor: inactive; TDP-43 yeast inh: 21%[9.22 µM]; Abeta yeast res: inactive

What do the screens show for `Cc1cccc(-c2nc3scc(CCNS(=O)(=O)c4ccc(F)c(C(F)(F)F)c4)n3n2)c1`?
FUS suppressor: inactive; TDP-43 yeast inh: 17%; Abeta yeast res: inactive

How did O=C(Nc1nc(-c2ccco2)c(-c2ccco2)s1)C1CCC1 do in these assays?
aSyn rescue: -30%; Mito fusion yeast: inconclusive; FUS suppressor: inactive; TDP-43 yeast inh: 35µM*; Abeta yeast res: inactive

How did CCCCCN1CCCCC(NC(=O)c2cccc(F)c2)C1=O (stereo not given) do in these assays?
FUS suppressor: inactive

How did O=C(O)c1cccc(-c2ccc(/C=c3/sc4nc5ccccc5n4c3=O)o2)c1 do in these assays?
aSyn rescue: 7%; Mito fusion yeast: 32µM*; FUS suppressor: inactive; TDP-43 yeast inh: 10%; Abeta yeast res: inactive

What do the screens show for `Cc1ccc(S(=O)(=O)Nc2ccc3c(c2)C(=O)N([C@H](C)CO)C[C@H](C)[C@@H](CN(C)C(=O)NC2CCCCC2)OCCCC[C@@H](C)O3)cc1`?
aSyn rescue: 0%; FUS suppressor: 16µM*; TDP-43 yeast inh: 24%; Abeta yeast res: inactive

What do the screens show for `c1ccc(-c2cc3ccccc3[nH]2)cc1`?
aSyn rescue: -16%; Mito fusion yeast: -7%; FUS suppressor: inactive; TDP-43 yeast inh: 11µM*; Abeta yeast res: inactive

What do the screens show for `CCCn1nc(C(=O)Nc2nc(-c3ccccn3)cs2)c2ccccc2c1=O`?
aSyn rescue: -6%[1.84 µM]; Mito fusion yeast: 5%; FUS suppressor: inactive; TDP-43 yeast inh: inconclusive; Abeta yeast res: 10µM*

What do the screens show for `COc1ccc(OCCSc2nnc3sc4ccccc4n23)cc1`?
aSyn rescue: 12%; Mito fusion yeast: -2%; FUS suppressor: inactive; TDP-43 yeast inh: 16µM*; Abeta yeast res: inactive

Results for CCc1cccc(NC(=O)CSc2nnc(-c3cc4occc4n3C)n2-c2ccccc2C)c1 ?
FUS suppressor: inactive; TDP-43 yeast inh: 16%; Abeta yeast res: inactive

What do the screens show for `O=C(CCn1c(=O)c2cccn2c2cccnc21)N1CCN(c2cccc(Cl)c2)CC1`?
aSyn rescue: 18%; Mito fusion yeast: 7%; FUS suppressor: inactive; TDP-43 yeast inh: 20µM*!; Abeta yeast res: inactive

How did CN(C)c1ccc(CNC(=O)c2cccc(NC(=O)N3CCSc4ncccc43)c2)cc1 do in these assays?
FUS suppressor: inactive; TDP-43 yeast inh: 8%; Abeta yeast res: inactive

Results for O=C(Nc1cc(F)ccc1F)c1cnn2c1NC(=C1CC1)C=C2C(F)F ?
aSyn rescue: -3%

What do the screens show for `Cc1ccc(-c2nnn(CC(=O)N(CC3CCCO3)C(C(=O)NC3CCCC3)c3ccc(O)cc3)n2)o1` (stereo not given)?
aSyn rescue: -4%; Mito fusion yeast: 1%; FUS suppressor: 28µM*; TDP-43 yeast inh: -8%; Abeta yeast res: inactive

How did CC1CN(c2nc3c(c(=O)n(Cc4ccc(Cl)c(Cl)c4)c(=O)n3C)n2C)CC(C)O1 (stereo not given) do in these assays?
aSyn rescue: 10%; Mito fusion yeast: inconclusive; FUS suppressor: inconclusive; TDP-43 yeast inh: 25µM*; Abeta yeast res: inactive

What do the screens show for `S=C(S)OC1CC2CC1C1CCCC21` (stereo not given)?
aSyn rescue: 5%; Mito fusion yeast: 18µM*; FUS suppressor: inactive; TDP-43 yeast inh: 24%; Abeta yeast res: inactive

What do the screens show for `Cc1nc2ccc(S(=O)(=O)NCC(=O)N(C)Cc3ccc(F)cc3)cc2s1`?
FUS suppressor: inactive

Results for Cc1ccc(S(=O)(=O)N(CC(O)Cn2c3ccccc3c3ccccc32)c2cccc(C(=O)NCCO)c2)cc1 (stereo not given) ?
aSyn rescue: -5%; FUS suppressor: 20µM*; TDP-43 yeast inh: 13%; Abeta yeast res: inactive

What do the screens show for `c1cc2cc(-c3c(-c4ccc5c(c4)OCO5)noc3-c3ccsc3)ccc2[nH]1`?
aSyn rescue: -3%; Mito fusion yeast: -10%; FUS suppressor: inactive; TDP-43 yeast inh: -1%; Abeta yeast res: inactive

What do the screens show for `NNC(=O)c1ccc(C(=O)N(c2ccccc2)c2ccccc2)cc1`?
aSyn rescue: -20%

Results for Cc1cccc(N2CCN(C(=O)COc3ccc4c(c3)CCC4)CC2C)c1 (stereo not given) ?
aSyn rescue: 26%; Mito fusion yeast: 11%; FUS suppressor: inconclusive; TDP-43 yeast inh: 35µM*; Abeta yeast res: inactive

Results for CCOc1ccc(C(=O)N2CCc3ccccc32)cc1 ?
aSyn rescue: -4%; Mito fusion yeast: 1%; FUS suppressor: inactive; TDP-43 yeast inh: 11%; Abeta yeast res: inactive

What do the screens show for `Cc1c(-c2nc(-c3ccc4c(c3)OCO4)no2)nnn1-c1ccc(C(C)C)cc1`?
FUS suppressor: inactive; TDP-43 yeast inh: 13%; Abeta yeast res: inactive

What do the screens show for `COc1ccc(OC)c(NC(=O)c2oc(=O)c3ccccc3c2-c2ccccc2)c1`?
Mito fusion yeast: -6%; FUS suppressor: inactive; TDP-43 yeast inh: 12%; Abeta yeast res: inactive

How did Cc1ccc(S(=O)(=O)Nc2cccc(-c3ccc(N4CCCCCC4)nn3)c2)cc1C do in these assays?
aSyn rescue: 0%; Mito fusion yeast: 0%; FUS suppressor: 22µM*; TDP-43 yeast inh: -3%

Results for CCOc1ccccc1C(=O)NCc1nc2cccnc2n1Cc1ccc(C)cc1 ?
FUS suppressor: inactive; TDP-43 yeast inh: 16µM*; Abeta yeast res: inactive

How did O=C(Nc1nccs1)c1ccc(COc2c(F)c(F)cc(F)c2F)o1 do in these assays?
aSyn rescue: -10%; Mito fusion yeast: -2%; FUS suppressor: inactive; TDP-43 yeast inh: 25%; Abeta yeast res: inactive

What do the screens show for `C/C(=N\OC(=O)Nc1ccc(Cl)cc1)c1ccc(F)c(F)c1`?
aSyn rescue: -34%; Mito fusion yeast: -15%; FUS suppressor: inactive; TDP-43 yeast inh: inconclusive; Abeta yeast res: inactive

Results for CC(=O)C[n+]1cccc(Br)c1 ?
aSyn rescue: 3%

How did CCc1ccc(Nc2ncnc3c2cnn3-c2cc(Cl)ccc2C)cc1 do in these assays?
FUS suppressor: inactive; TDP-43 yeast inh: 16%; Abeta yeast res: inactive
